Bioassay records from PubChem.
14-3-3 PPI: modulators of human 14-3-3 gamma - Raf peptide interaction; FP, 14-3-3gamma / TMR-pS259-Raf peptide binding; inhibition, % at 40 µM; actives 0.19% (n = 160,000); AID 422; in the data active = inhibition above about 30%;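 note: 0% = protein plus tracer without compound and 100% = blank with tracer alone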
Target sequence (P61981 whole entry, looked up): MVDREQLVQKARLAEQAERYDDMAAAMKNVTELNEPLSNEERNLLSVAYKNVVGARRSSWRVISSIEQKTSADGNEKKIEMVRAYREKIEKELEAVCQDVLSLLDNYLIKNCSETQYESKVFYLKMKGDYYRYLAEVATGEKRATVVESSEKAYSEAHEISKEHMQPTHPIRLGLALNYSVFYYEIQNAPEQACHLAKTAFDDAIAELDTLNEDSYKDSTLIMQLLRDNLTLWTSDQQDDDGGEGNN
* hit, by the source's call. The entries come from a sample that favours hits as a whole.

SMILES	14-3-3 PPI
Cc1ccc(N(C)S(=O)(=O)c2ccc3[nH]cc(C(=O)NCc4ccccn4)c(=O)c3c2)cc1C	-3
O=C(NCc1ccc(F)cc1)C(Sc1ccccc1)c1ccccc1 (stereo unspecified)	-1
O=C(Nc1ccc(Cl)cc1)C1C2C=CC3(O2)C1C(=O)N(CCN1CCCCCC1)C3C(=O)NC1CCCCC1 (stereo unspecified)	-21
O=C(O)C1C2CCC(C2)C1C(=O)N1CCN(c2ccccc2F)CC1 (stereo unspecified)	43*
CCSc1nnc2c(n1)OC(c1cc3c(cc1Cl)OCO3)Nc1ccccc1-2 (stereo unspecified)	21
O=C(O)CCCCN1C(=O)c2ccccc2C1=O	-1
O=C(NCc1ccccn1)c1cc(Nc2cccc(C(F)(F)F)c2)nc2ccccc12	152*
Cc1cccc(Nc2ccc3noc4c3c2C(=O)c2ccccc2-4)c1	-126
CCOCCn1c(SCC(N)=O)nc2c1c(=O)[nH]c(=O)n2C	-1
CCCCNc1ncc(C(C)=O)c2ccccc12	0
O=C(NCc1cccs1)c1cc2nc(-c3cccs3)cc(C(F)(F)Cl)n2n1	-1
COC(=O)c1c(-c2ccccc2)csc1NC(=O)CS(=O)(=O)c1ccccc1	-10
O=C1C2CC=C(Cl)CC2C(=O)N1C1CCCCC1 (stereo unspecified)	-7
Cc1ccc(C(C)C)c(OCC(=O)NCCC23CC4CC(CC(C4)C2)C3)c1	-2
Cc1cccc(OCC(=O)NCc2ccncc2)c1	-17
Cc1ccc(NC(=O)c2ccccc2C)cc1I	-6
CCOC(=O)C1=C(c2ccccc2)NC(=O)NC1c1ccccc1OC (stereo unspecified)	-11
CC1=NN(C(=O)c2ccc(Cl)cc2)C(C)(C)C1	49*
O=C(C1CCC1)N1CCc2cc(S(=O)(=O)NCCN3CCCC3)ccc21	-1
CCC1CCCCN1CCNS(=O)(=O)c1ccc2c(c1)CCN2C(=O)C1CCC1 (stereo unspecified)	52*
OC(CCl)Cn1c2ccccc2c2ccccc21 (stereo unspecified)	8
COc1cccc(CNS(=O)(=O)c2c(C)nn(C)c2C)c1	-4
COc1ccccc1N=Cc1c(O)c(C(=O)Nc2ccccc2)cc2ccccc12	13
